Most compounds without a hit are left out; they make up all but 1.5% or so of the library.
TrxR1 substrate: is turned over as a substrate by rat TrxR1 | Potency, µM (series often up to 114 µM) | AID 588456 | O89049 | purified TrxR1 substrate turnover, NADPH consumption readout | 390,000 compounds, 0.01% hits; note: nearly all actives have a fitted effect of over 50% in size
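Rat TrxR1, dispensed at 90 nM, was prereduced with 400 uM NADPH (final) for 5 min at ~22 deg C, then incubated with compound 15 min before 400 uM selenite. A first-read NADPH fluorescence drop versus no-compound background flagged substrates.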
IDH1 R132H inh: human IDH1 R132H inhibition. O75874. IDH1-R132H enzyme, NADPH consumption, diaphorase/resazurin fluorescence. Potency, µM (titrated, usually from 76.6 µM), usual class: inhibitors. 390,000 compounds, 0.093% hits; note: nearly all actives have a fitted effect of over 65% in size
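IDH1-R132H (0.5 ug/mL dispensed) in pH 7.5 Tris buffer was preincubated 30 min with compound, then given a substrate mix of 0.016 mM NADPH and 2 mM alpha-KG for 80 min at room temperature; remaining NADPH was read by diaphorase/resazurin fluorescence.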
rTrxR1 inhibitor: inhibitors of rat thioredoxin reductase 1 | recombinant rTrxR1, NADPH fluorescence consumption, selenite substrate | Potency, µM (titrated, usually from 114 µM), hits mostly inhibitors | 390,000 compounds, 1% hits; note: nearly all actives have a fitted effect of over 65% in size
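Rat TrxR1 (90 nM in the dispensed reagent) was pre-reduced with 400 uM NADPH for 5 min at room temperature, then incubated with compound for 15 min. After 400 uM selenite was added, NADPH fluorescence (Ex 340/Em 450 nm) was followed for 8 min.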
FBPA coupling cs: coupling enzyme interference in Giardia aldolase counter-screen | coupling enzyme system counterscreen, AmpLite Red fluorescence | activity change, negative = inhibition, % at 58.2 µM, hits read low | 290,000 compounds, 0.67% hits | AID 2472; in the data active = activity change below about -30%
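Fluorescence at 525 nm excitation and 598 nm emission measured inhibition of the coupled detection system without aldolase. Compounds (at 57.5 uM final) were preincubated 10 min at room temperature with coupling enzyme reagent before a 20 min substrate/AmpLite Red step.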
Eya2 phos inh: inhibitors of human Eya2 phosphatase activity | 330,000 compounds, 0.006% hits | Potency, µM (series often up to 76.9 µM), most hits filed as inhibitors | O00167 | recombinant Eya2, OMFP fluorescence dephosphorylation (OMFP is methylfluorescein phosphate)
Target sequence (O00167 whole entry, looked up): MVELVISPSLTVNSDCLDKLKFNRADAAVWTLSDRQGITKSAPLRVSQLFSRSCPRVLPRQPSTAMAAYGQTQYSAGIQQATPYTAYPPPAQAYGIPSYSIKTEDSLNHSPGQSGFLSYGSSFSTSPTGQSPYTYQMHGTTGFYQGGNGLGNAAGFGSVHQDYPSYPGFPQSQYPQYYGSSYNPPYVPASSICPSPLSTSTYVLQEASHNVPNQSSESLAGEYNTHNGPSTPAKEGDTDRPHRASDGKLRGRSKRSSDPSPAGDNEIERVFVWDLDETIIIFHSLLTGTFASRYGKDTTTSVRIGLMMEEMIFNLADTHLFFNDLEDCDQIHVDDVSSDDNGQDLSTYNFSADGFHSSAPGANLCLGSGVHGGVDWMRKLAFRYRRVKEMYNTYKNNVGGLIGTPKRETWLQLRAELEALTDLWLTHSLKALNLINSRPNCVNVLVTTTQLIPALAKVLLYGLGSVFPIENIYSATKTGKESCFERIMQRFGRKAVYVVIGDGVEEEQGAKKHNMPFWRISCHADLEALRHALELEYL
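Eya2 protein (added as 0.2 uM solution) was preincubated with compound for 10 min at ambient temperature in 50 mM HEPES pH 7.5, 50 mM NaCl, 5 uM MgCl2, 0.05% BSA, 1 mM DTT. OMFP (added at 50 uM) then reacted 10 min; fluorescence read at 485/525 nm.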
Resorufin autofl: interferes with resorufin fluorescence in IDH1 counter-screen | inhibition of signal, % at 51.2 µM | Resorufin detection reagent fluorescence interference, cell-free | AID 623980 | shares compounds with IDH1 R132H inh | 750 tested, under 10 active
IDH1 WT: inhibits human wild-type IDH1, mutant selectivity check. WT IDH1 enzyme, NADPH diaphorase/resazurin fluorescence. 750 compounds, 9% hits. AID 623995. Potency, µM (titrated, usually from 115 µM), actives largely listed as inhibitors. shares compounds with IDH1 R132H inh; note: nearly all actives have a fitted effect of over 55% in size
mIDH1 confirm: confirmation of human mutant IDH1 inhibitors. shares compounds with IDH1 R132H inh. IDH1 R132H enzyme, NADPH diaphorase/resazurin fluorescence. Potency, µM (highest dose often 76.6 µM), most hits filed as inhibitors. 750 compounds, 83% hits. AID 624002; note: nearly all actives have a fitted effect of over 50% in size
Large screens that a line does not name were inactive (follow-up assays come after a bar, where shown). Unless noted, calls come from the whole dose curve; as a rule, active = well fitted curve in the direction sought with a large enough effect; inconclusive = small, poorly fitted or top-dose-only effect, or another doubt; inactive = no such curve, though single readings can be large; an effect the other way counts as inactive or inconclusive.

COc1cccc(/C=N/NC(=O)c2c(C)nc3ccc(Br)cn23)c1O	none
COc1ccc(N(C(=O)/C=C/C(=O)Nc2cc(C)on2)C(C(=O)NC2CCCC2)c2ccccc2C)cc1 (centres undefined)	IDH1 R132H inh inconclusive | Resorufin autofl inactive | IDH1 WT inactive | mIDH1 confirm 35µM
O=C(O)c1cc(O)c2c(c1)[C@@H]([C@H]1c3cc(C(=O)O)cc(O)c3C(=O)c3c(O[C@@H]4O[C@H](CO)[C@@H](O)[C@H](O)[C@H]4O)cccc31)c1cccc(OC3O[C@H](CO)[C@@H](O)[C@H](O)[C@H]3O)c1C2=O (some centres undefined)	none (no result: FBPA coupling cs)
O=C1NC(=O)c2c1c(-c1ccccc1)cc1[nH]c3ccc(O)cc3c21	none (no result: TrxR1 substrate, IDH1 R132H inh, rTrxR1 inhibitor, Eya2 phos inh)
COc1cc(C(=S)N2CCN(C(c3ccccc3)c3ccccc3)CC2)cc(OC)c1O	IDH1 R132H inh inconclusive | Resorufin autofl inactive | IDH1 WT inactive | mIDH1 confirm 22µM
Cc1ccccc1C(C(=O)NCc1ccco1)N(CC1CCCO1)C(=O)Cn1nnc2ccccc21 (centres undefined)	IDH1 R132H inh inconclusive | Resorufin autofl inactive | IDH1 WT inactive | mIDH1 confirm 40µM
COC(=O)C1C(O)CC[C@H]2CN3CCc4c([nH]c5ccccc45)C3C[C@H]12 (some centres undefined)	none (no result: TrxR1 substrate, IDH1 R132H inh, rTrxR1 inhibitor, Eya2 phos inh)
Cc1ccc(C(C(=O)NC2CCCCC2)N(Cc2ccco2)C(=O)Cn2cnc3ccccc32)cc1 (centres undefined)	IDH1 R132H inh 29µM, rTrxR1 inhibitor inconclusive | Resorufin autofl inactive | IDH1 WT inactive | mIDH1 confirm 13µM
O=C(NC1CCCCC1)C(c1ccc(F)cc1)N(Cc1ccco1)C(=O)Cn1nnc2ccccc21 (centres undefined)	none
O=C(NC1CCCCC1)C(c1ccccc1F)N(Cc1ccco1)C(=O)Cn1nnc2ccccc21 (centres undefined)	IDH1 R132H inh inconclusive | Resorufin autofl inactive | IDH1 WT inactive | mIDH1 confirm 11µM
CCCCN1C(=O)c2[nH]nc(-c3ccccc3O)c2C1c1cc(Br)c(O)c(OC)c1 (centres undefined)	IDH1 R132H inh 28µM (no result: FBPA coupling cs, Eya2 phos inh) | Resorufin autofl inactive | IDH1 WT 40µM | mIDH1 confirm 8.9µM
Cc1cc(NC(=O)CCCC(=O)N(c2ccccc2)C(C(=O)NC2CCCCC2)c2cccs2)no1 (centres undefined)	IDH1 R132H inh inconclusive | Resorufin autofl inactive | IDH1 WT inactive | mIDH1 confirm 20µM
CCN(CC)S(=O)(=O)c1cccc(C(=O)N/N=C/c2ccc(N3CCOCC3)cc2)c1	none
COc1ccc(CNc2nc(-c3ccco3)nn2C(=O)c2ccccc2Cl)cc1	none (no result: IDH1 R132H inh, FBPA coupling cs, Eya2 phos inh)
COc1ccc(-n2c3c(cc(-c4nc(-c5ccc(C)cc5)cs4)c2=O)C(=O)CC(C)(C)C3)cc1	none (no result: FBPA coupling cs, Eya2 phos inh)
Cc1ccc(C(=O)c2ccc([N+](=O)[O-])cc2)cc1	none
O=C1c2[nH]nc(-c3ccccc3O)c2C(c2cccc(Cl)c2)N1CC1CCCO1 (centres undefined)	IDH1 R132H inh inconclusive | Resorufin autofl inactive | IDH1 WT inactive | mIDH1 confirm 40µM
Cc1cccnc1NCc1ccc(O)c2ncccc12	rTrxR1 inhibitor inconclusive
Cc1cc(NC(=O)CCC(=O)N(c2ccccc2)C(C(=O)NC2CCCC2)c2ccccc2F)no1 (centres undefined)	IDH1 R132H inh inconclusive, Eya2 phos inh inconclusive | Resorufin autofl inactive | IDH1 WT inactive | mIDH1 confirm 22µM
COc1cccc(C2c3c(-c4ccccc4O)n[nH]c3C(=O)N2CCc2ccc(OC)c(OC)c2)c1 (centres undefined)	IDH1 R132H inh inconclusive (no result: FBPA coupling cs, Eya2 phos inh) | Resorufin autofl inactive | IDH1 WT inactive | mIDH1 confirm 25µM

Source: PubChem BioAssay
